This passage reports growth results from PubChem BioAssay (NCI).

Holding throughout (assay): NCI-60 one-dose screen, 48 h (100 = growth as untreated, 0 = no growth, -100 = all killed)
Details in all cases: 10 µM unless noted

Assay [1] relates to SK-MEL-2 melanoma.
In assay [2] the test system is EKVX NSCLC.
Assay [3] has as its system SN12C renal.
Assay [4] concerns UO-31 renal.
For assay [5], the system named is TK-10 renal.
In assay [6] the test system is ACHN renal.
Assay [7] deals with CAKI-1 renal.
In assay [8] the test system is A498 renal.
The test system of assay [9] is MOLT-4 leukemia.
The subject of assay [10] is SR leukemia.
The test system of assay [11] is RPMI-8226 leukemia.
Assay [12] concerns OVCAR-8 ovarian.
Assay [13] concerns OVCAR-5 ovarian.
Assay [14] deals with OVCAR-4 ovarian.
The test system of assay [15] is SK-OV-3 ovarian.
Assay [16] deals with IGROV1 ovarian.
Assay [17] deals with OVCAR-3 ovarian.
The subject of assay [18] is HS 578T breast.
Assay [19] has as its system NCI/ADR-RES ovarian.

The structures appear in SMILES notation. This is part of a sample that, as a whole, favours compounds with a hit. Of some 83,000 tested, about 20% had one in any assay.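 Treatment: one concentration, 48 hours, 96-well format. Scoring: percent growth, with anything below 10 considered active.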 Values without a mark were called inactive. Activity calls are given as the source filed them.

As for `COC(=O)[C@H](CSC)N(C)C(=O)[C@@H]1CSSC[C@@H](NC(=O)c2nc3ccccc3cc2O)C(=O)NCC(=O)N1C`, the growth in assay [1] is 61.3%; in assay [2], 82.8%; in assay [3], 66.5%; in [4], 71.9%; in [5], 88.4%; in assay [6], 88%. Moreover, the growth in assay [7] is 104%; in assay [8] it was 102%; in [9] it was 23.8%; in assay [10], 28.6%; in assay [11], 85.2%; in assay [12], 90.2%. The growth in assay [13] is 128%; in [14], 103%; in assay [15], 91.6%; in assay [16] it was 95.8%; in [17], 58.2%; in [18], 90.9%. The growth in assay [19] was 104%.
Consider `Cc1c(C)c2c(c(C)c1OCC(=O)O)CC[C@@](C)(CCC[C@@H](C)CCC[C@@H](C)CCCC(C)C)O2`, for which the growth in [1] was -26.6% [50 µM] (active); in assay [2], 32.3% [50 µM]; in [3], -32.3% [50 µM] (active); in [4], 32.6% [50 µM]; in assay [5], -0.128% [50 µM] (active); in assay [6] it was -31.9% [50 µM] (active). In addition, the growth is 7.85% [50 µM] (active) in [7]; -37.5% [50 µM] (active) in [8]; -1.22% [50 µM] (active) in [9]; 0.521% [50 µM] (active) in [10]; -39.4% [50 µM] (active) in [11]; -9.97% [50 µM] (active) in assay [12]. Moreover, the growth was 25.5% [50 µM] in [13]; 45.9% [50 µM] in assay [14]; 53.3% [50 µM] in [15]; 1.82% [50 µM] (active) in [16]; -67.3% [50 µM] (active) in assay [17]; 23% [50 µM] in [18]. Moreover, the growth in assay [19] was -28.2% [50 µM] (active).
As to `Cc1ccc(-c2cc(-c3ccccc3C)[nH]c(=O)c2C#N)s1`, the growth was 110% in assay [1]; 96.9% in [2]; 91.8% in assay [3]; 71.7% in assay [4]; 92.1% in [5]; 90.7% in [6]. Besides, the growth in assay [7] is 82.9%; in assay [8] it was 77.5%; in [9] it was 93.3%; in assay [10], 118%; in [11] it was 97.5%; in assay [12] it was 95.5%. Besides, the growth is 93.4% in assay [13]; 85.1% in [14]; 111% in [15]; 80.4% in assay [16]; 82.8% in assay [18]; 96.8% in [19].
As for `COc1ccc2[nH]c(O)c(/C=c3/cc4c(c(-c5cc(OC)c(OC)c(OC)c5)n3)=Nc3ccccc3-4)c2c1`, the growth is 83% in [1]; 81.3% in assay [2]; 80.6% in [3]; 51.5% in assay [4]; 98% in [5]; 72% in assay [6]. Besides, the growth in assay [7] was 71.6%; in [8], 43.3%; in assay [9], 23.5%; in assay [10], 10.4%; in assay [11], 1.39% (active); in assay [12], 42%. Further, the growth was 116% in assay [13]; 64.8% in assay [14]; 113% in [15]; 85.8% in assay [16]; 74.5% in [17]; 73.9% in [18]. For the same compound, the growth in assay [19] was 39.4%.
As for `N=C(N)c1ccc(-c2ccc(-c3cncc4ccccc34)s2)s1`, the growth is 79.3% in assay [1]; -65.7% (active) in assay [2]; -63% (active) in [3]; -76.6% (active) in assay [4]; -93.5% (active) in [5]; -88.5% (active) in assay [6]. Further, the growth in assay [7] was -91.4% (active); in assay [8] it was 70.2%; in [9], -50.3% (active); in assay [10], -29.3% (active); in assay [11], -33.5% (active); in [12], -67.9% (active). Also, the growth was -69.3% (active) in assay [13]; -90.4% (active) in assay [14]; 64.4% in assay [15]; -75.1% (active) in assay [16]; -85.5% (active) in [17]; -49.6% (active) in assay [18]. For the same compound, in assay [19], the growth is -53% (active).
Take `CCCCCCCCCCN(CCCCCCCCCC)CC(=O)c1ccc2cc(Br)c3ccccc3c2c1`: the growth was 101% in [1]; 83.5% in [2]; 81.1% in [3]; 2.3% (active) in assay [4]; 79.9% in [5]; 97.3% in assay [6]. In addition, the growth in [7] was 46.3%; in [8], 53.2%; in assay [9] it was -39.6% (active); in assay [10], -28.5% (active); in assay [11], -33.1% (active); in assay [12] it was 86.9%. Further, the growth in [13] was 95.3%; in [14] it was 77.4%; in [15], 104%; in [16] it was -79.5% (active); in assay [17] it was 51.2%; in [19], 64.8%.
For the compound `COc1cccc(Nc2nccc(Nc3ccc4[nH]ncc4c3)n2)c1`, the growth in assay [1] is -37% (active); in [2], 34%; in assay [3], 20.2%; in assay [4], -62.1% (active); in assay [5], -77.7% (active); in assay [6], -3.17% (active). In addition, the growth in [7] was -30.8% (active); in assay [8] it was 12.7%; in [9], -32.4% (active); in assay [10], -11.5% (active); in assay [11], -39.6% (active); in assay [12], -80.5% (active). Further, the growth in [13] is 32.9%; in [14] it was -59.6% (active); in [15], 15.3%; in [16], -24.2% (active); in assay [17], -61.5% (active); in [18], 23.9%. The growth in assay [19] is -11.4% (active).
Regarding `CC/C=C\C[C@H](O)C/C=C1/C(=O)C=C[C@@H]1C/C=C\CCCC(=O)OC`, the growth in assay [1] was -2.28% (active); in assay [2], 35.5%; in assay [3], -7.19% (active); in [4], -75.1% (active); in assay [5], -1.5% (active); in assay [6], -57.5% (active). The growth in assay [7] is -15.6% (active); in [8], 103%; in assay [9] it was -6.76% (active); in [10] it was -4.28% (active); in assay [11] it was -11.5% (active); in assay [12], -6.94% (active). Besides, the growth in assay [13] was 27.1%; in assay [14], 36.8%; in [15], 35.9%; in [16], 0.514% (active); in assay [17] it was -6.12% (active); in assay [18] it was 41.1%. Further, the growth in assay [19] is 20.6%.
